The target in one assay is BST2. Description: pooled miR-30 sensor sort-seq; sequence = guide strand. Particulars: shRNA.
On to TTAATGTAGTGATCTCTCCCTC, for which the sensor-assay potency score (higher = more potent) was -0.16.
Sequence TACTTCTTGTCCGCGATTCTCA registered a sensor-assay potency score (higher = more potent) of -0.543.
Take TGGTTTTCTCTTCTCAGTCGCT: the sensor-assay potency score (higher = more potent) is -0.752.
The sequence TTGTCCGCGATTCTCACGCTTA gave a sensor-assay potency score (higher = more potent) of -0.717.
TCTCACGCTTAAGACCTGGTTT: the sensor-assay potency score (higher = more potent) is -0.474.
TGAAGCTTATGGTTTAATGTAG came in with a sensor-assay potency score (higher = more potent) of -0.303.
As to TTCTCAGTCGCTCCACCTCTGC, the sensor-assay potency score (higher = more potent) is -1.51.
Sequence TTTGTCCTTGGGCCTTCTCTGC displayed a sensor-assay potency score (higher = more potent) of -1.64.
Sequence TAGTACTTCTTGTCCGCGATTC returned a sensor-assay potency score (higher = more potent) of -1.14.

Another assay has as its target BTAF1. The description is as above. As to conditions: shRNA.
Sequence TTACTCAACAGTTCCATCCAAA had a sensor-assay potency score (higher = more potent) of -0.305.
Turning to TAGAGTGTAATTATACCTCTGT, the sensor-assay potency score (higher = more potent) was 0.377.
Same read-out and setting: as for TAAAGTATTAATTACATCCTGA, the figure is -0.104; as for TAAGAGTACAATAATAGTCTTG, -0.191.
TAGCTTCAACAGCTTGTCCTGC had a sensor-assay potency score (higher = more potent) of -0.281.
As for TACAGCAACAAAGTGCTCCTAA, the sensor-assay potency score (higher = more potent) was 0.633.
Consider TAGAACTTTCGGAAGTAGGTTC, for which the sensor-assay potency score (higher = more potent) is -0.237.
The same measure, in the same setting: as for TAATACTATTTGTTGAAGCTGT, the figure is 0.361; as for TTTTGATCTTGCATATTCCTGG, -0.211; as for TTTACTGCTTTTGACAACTTTG, -1.03.
Same read-out and setting: as for TTGATCTTGCATATTCCTGGGC, the figure is 0.499.
On the same count and under the same terms, as for TAACCAGTTCACACCATCCTGC, the figure is -0.839.

The target in another assay is BVES. The assay is described as above. As to conditions: shRNA.
TTTCATACAAGAAAGGTTCTGA: the sensor-assay potency score (higher = more potent) turned out to be 0.905.
TAGTCTTCTGAACAAATCTGGA came in with a sensor-assay potency score (higher = more potent) of -1.1.
For TTATATCCAAGGCACATCGGTA, the sensor-assay potency score (higher = more potent) is -1.03.
On the same count and under the same terms, as for TTGTGCATCTGAGTTGATCTAA, the figure is 0.0688.
TTCCTTTTCAATCTTTACCGGT had a sensor-assay potency score (higher = more potent) of -0.474.
With TTTTTCACCTTTGTGCATCTGA, the sensor-assay potency score (higher = more potent) amounted to 0.533.
In the case of TTCTGCTCCTTCTTCTATCGGT, the sensor-assay potency score (higher = more potent) stood at 0.109.
ATTTGCTACATGAAAAACCAGA gave a sensor-assay potency score (higher = more potent) of -1.03.
As for TTATCATCTGCAATAATGGTGA, the sensor-assay potency score (higher = more potent) was -0.542.
The sequence TCTTCTATCGGTTTCATCTTGG had a sensor-assay potency score (higher = more potent) of 0.0355.
As for TTAGTCTTCTGAACAAATCTGG, the sensor-assay potency score (higher = more potent) came out at 0.0292.
Turning to TTCTTCTATCGGTTTCATCTTG, the sensor-assay potency score (higher = more potent) was -0.512.

For a further assay, the target named is BZW1. The assay is described as above. Particulars: shRNA.
In turn, TTCTTCAGCATTTTTGAGCCAT registered a sensor-assay potency score (higher = more potent) of -0.303.
Turning to TTTTCTAGTTTTAAAACGCTGG, the sensor-assay potency score (higher = more potent) is -0.34.
In turn, TTAACTTGTTAAAAACCTGAGC returned a sensor-assay potency score (higher = more potent) of -0.612.
The sequence TGAAACTCCTTCTTTAACCAAA gave a sensor-assay potency score (higher = more potent) of -0.866.
The same measure, in the same setting: as for TTGTGAAGTGTTCAACACTTTG, the figure is -1.21; as for TTGCTCAAGGAAAACACTCTTC, -0.371.

The values are drawn from the OligoGym collection.
Also: reference of the scale not given here.
